The record followed here is PubChem BioAssay (NCATS).

SMILES strings stand for the structures. Results filed as inconclusive are left out. A call without a number means that no potency is given here. Calls of active or inactive are those of the source. Calls follow the shape of the dose curve; as a rule, active = well fitted cell-killing curve with a large enough effect; inconclusive = small, poorly fitted or top-dose-only effect, or effect the other way; inactive = no such curve, though single readings can be large or run the other way.
Potency is read from the fitted curve at half-maximal effect.

The experiment can be described thus: Quantitative High-Throughput drug screen in 47 multiple myeloma cell lines against the NCATS MIPE library collection: KMS34_JCRB cell viability assay (AID 1918985). Also: nearly all actives have a fitted effect of over 40% in size. Conditions: KMS34 myeloma viability, CellTiter-Glo ATP luminescence, 48 h; series mostly up to 45.8 µM. The text has this:
PI: Beverly A. Mock Ph.D.
Laboratory of Cancer Biology and Genetics,
Center for Cancer Research, National Cancer Institute,
National Institute of Health, Bethesda, Maryland
Drug resistance and disease progression are common in multiple myeloma (MM) patients, underscoring the need for new therapeutic combinations. […] We hypothesized that effective combinations would reduce MYC expression and enhance p16 activity. […] These preclinical data identify potentially useful drug combinations for evaluation in drug-resistant MM and reveal potential mechanisms of combined drug sensitivity.
Described herein is the primary MIPE qHTS used to cherrypick compounds. Validated compounds were then further tested for potential synergistic activiy.
[1] Peat TJ, Gaikwad SM, Dubois W, Gyabaah-Kessie N, Zhang S, Gorjifard S, Phyo Z, Andres M, Hughitt VK, Simpson RM, Miller MA, Girvin AT, Taylor A, Williams D, D'Antonio N, Zhang Y, Rajagopalan A, Flietner E, Wilson K, Zhang X, Shinn P, Klumpp-Thomas C, McKnight C, Itkin Z, Chen L, Kazandijian D, Zhang J, Michalowski AM, Simmons JK, Keats J, Thomas CJ, Mock BA. Drug combinations identified by high-throughput screening promote cell cycle transition and upregulate Smad pathways in myeloma. Cancer Lett. 2023 Aug 1;568:216284. doi: 10.1016/j.canlet.2023.216284. Epub 2023 Jun 24. PMID: 37356470; PMCID: PMC10408729.
SEQUENCE No. (e.g., 1, 2, 3, etc.); […] (e.g., Cells, Incubation, Reagent, etc.); VALUE and DESCRIPTION.
1; Cells; 5 uL; white, solid bottom 1536-well Greiner assay plate.
2; Compounds; 23 nL; Kalypsis pin tool (Wako USA) equipped with a 1536-well pin head to transfer to the assay plates.
3; Incubation; 48 hours; 37C incubation.
4; Reagent;5uL; CellTiter Glo (Promega).
5; Detector; 425V; Luminescence; Viewlux PerkinElmer.
NOTES (numbers refer to Sequence numbers above)
1. The cell-based screening methods employed in this study were like those previously published. Briefly, the corresponding myeloma cell lines were screened in 1,536-well plates with 500 cells, 5-uL per well for inhibition of cell viability (assessed by measuring ATP levels with CellTiterGlo).
2. NCATS MIPE 4.0 library of approved and investigational drugs were added using the Kalypsis pin tool. Wells treated with DMSO only for 100% viability and media only for 0% viability were used as controls.
3. The assay plates were covered and incubated for 48 hours in a 37C, 5% CO2 incubator with controlled humidity.
4. After 48 hours, CellTilter-GloTM luminescent substrate mix (Promega) reagent was added to the assay plate and plates we incubated for 5 min at room temperature.
5. Signal was measured as median relative luminescence units on a ViewLux (PerkinElmer) multiplate reader.
[1] Heske CM, Davis MI, Baumgart JT, Wilson K, Gormally MV, Chen L, Zhang X, Ceribelli M, Duveau DY, Guha R, Ferrer M, Arnaldez FI, Ji J, Tran HL, Zhang Y, Mendoza A, Helman LJ, Thomas CJ. Matrix Screen Identifies Synergistic Combination of PARP Inhibitors and Nicotinamide Phosphoribosyltransferase (NAMPT) Inhibitors in Ewing Sarcoma. Clin Cancer Res. 2017 Dec 1;23(23):7301-7311. doi: 10.1158/1078-0432.CCR-17-1121. Epub 2017 Sep 12. PMID: 28899971; PMCID: PMC6636827.
For orientation: In ATP-based viability assays light output follows the ATP content of the culture.
Consider `Cn1c(=O)c2c(ncn2C)n(C)c1=O`, for which the Potency entry is “inactive”. Regarding `CC1(C)O[C@H]2CC(=O)OC[C@]23[C@H]2CC[C@@]4(C)[C@H](c5ccoc5)OC(=O)[C@H]5O[C@]54[C@]2(C)C(=O)C[C@@H]13`, the Potency entry is “inactive”. Then `CCc1cccc2c3c([nH]c12)C(CC)(CC(=O)O)OCC3` (stereo not given), with “inactive”. With `O=C1N(c2ccccc2)c2ccccc2C1(Cc1ccncc1)Cc1ccncc1`, the Potency entry was “inactive”. Turning to `Cc1ccc(-c2cc(C(F)(F)F)nn2-c2ccc(S(N)(=O)=O)cc2)cc1`, the Potency is 1.32 µM (active). For `Cc1ccccc1N1C(=O)c2cc(S(N)(=O)=O)c(Cl)cc2NC1C` (stereo not given), the Potency result is “inactive”. The value for `Cn1cnc2c1c(=O)[nH]c(=O)n2C` was 16.6 µM (active); that for `Cn1c(=O)c2[nH]cnc2n(C)c1=O` was “inactive”; that for `CCCCc1oc2ccccc2c1C(=O)c1cc(I)c(OCCN(CC)CC)c(I)c1` was 11.8 µM (active).

Take `O=C(Nc1ccc([N+](=O)[O-])cc1Cl)c1cc(Cl)ccc1O`: the Potency was 1.66 µM (active). Regarding `Nc1nc2c(ncn2COC(CO)CO)c(=O)[nH]1`, the Potency is 23.5 µM (active). For the compound `CCC1(C)CC(=O)NC1=O` (stereo not given), the Potency entry is “inactive”. As to `CN(C)CCC=C1c2ccccc2C=Cc2ccccc21`, the Potency entry is “inactive”. Regarding `Clc1ccc2c(c1)C(N1CCNCC1)=Nc1ccccc1O2`, the Potency is 18.7 µM (active).

Take `NC(=O)OCC(COC(N)=O)c1ccccc1`: the Potency entry is “inactive”.

As for `Cc1cn([C@H]2C[C@H](N=[N+]=[N-])[C@@H](CO)O2)c(=O)[nH]c1=O`, the Potency entry was “inactive”. Then `C[C@@H]1CC(=O)NN=C1c1ccc(NN=C(C#N)C#N)cc1`, with 20.9 µM (active). Consider `CN(C)CCOC(c1ccccc1)c1ccccc1`, for which the Potency entry was “inactive”.

On to `CC(C)Cc1ccc(C(C)C(=O)O)cc1` (stereo not given), for which the Potency entry is “inactive”. As to `COC(=O)Nc1nc2ccc(C(=O)c3cccs3)cc2[nH]1`, the Potency is 0.0026 µM (active). On to `CC(CCc1ccc(O)cc1)NCCc1ccc(O)c(O)c1` (stereo not given), for which the Potency was 9.35 µM (active). As to `CCCNCC(O)COc1ccccc1C(=O)CCc1ccccc1` (stereo not given), the Potency result is “inactive”. Take `CC(C(=O)O)c1cccc(C(=O)c2ccccc2)c1` (stereo not given): the Potency result is “inactive”. Then `CN(C)c1nc(N(C)C)nc(N(C)C)n1`, with “inactive”; and `CC#C[C@]1(O)CC[C@H]2[C@@H]3CCC4=CC(=O)CCC4=C3[C@@H](c3ccc(N(C)C)cc3)C[C@@]21C`, with 1.32 µM (active); and `CC(C)NCC(O)COc1ccc(CCOCC2CC2)cc1` (stereo not given), with 5.9 µM (active). Take `CCN1CCCC1CNC(=O)c1cc(S(=O)(=O)CC)c(N)cc1OC` (stereo not given): the Potency entry is “inactive”. Then `CS(=O)(=O)CCNCc1ccc(-c2ccc3ncnc(Nc4ccc(OCc5cccc(F)c5)c(Cl)c4)c3c2)o1`, with 29.6 µM (active). Turning to `NC(CO)C(=O)NNCc1ccc(O)c(O)c1O` (stereo not given), the Potency is 26.4 µM (active). Take `CN(CCOc1ccc(NS(C)(=O)=O)cc1)CCc1ccc(NS(C)(=O)=O)cc1`: the Potency entry is “inactive”. On to `Cc1cc(C(C)(C)C)cc(C)c1CC1=NCCN1`, for which the Potency entry is “inactive”. For `CC[N+](CC)(CC)CCOc1cccc(OCC[N+](CC)(CC)CC)c1OCC[N+](CC)(CC)CC`, the Potency entry was “inactive”. Turning to `CC(C)C(=O)Nc1ccc([N+](=O)[O-])c(C(F)(F)F)c1`, the Potency result was “inactive”.

As for `CC1COc2c(N3CCN(C)CC3)c(F)cc3c(=O)c(C(=O)O)cn1c23` (stereo not given), the Potency result is “inactive”. As for `CN1C(C(=O)Nc2ccccn2)=C(O)c2ccccc2S1(=O)=O`, the Potency result is “inactive”.

For the compound `NS(=O)(=O)c1cc2c(cc1Cl)NCNS2(=O)=O`, the Potency entry is “inactive”. With `CC(=O)OCC(CCn1cnc2cnc(N)nc21)COC(C)=O`, the Potency entry is “inactive”. Then `CCC1(c2ccccc2)C(=O)NCNC1=O`, with “inactive”; and `CC(C)(C)C(=O)Oc1ccc(S(=O)(=O)Nc2ccccc2C(=O)NCC(=O)O)cc1`, with “inactive”; and `O=C1Cc2cc(CCN3CCN(c4nsc5ccccc45)CC3)c(Cl)cc2N1`, with 20.9 µM (active).
